From PubChem BioAssay (NCATS)
Records with an inconclusive call do not appear. A call without a number means that no potency is given here. Values without a mark were called inactive. Calls of active or inactive are those of the source. Calls follow the shape of the dose curve; as a rule, active = well fitted curve in the direction sought with a large enough effect; inconclusive = small, poorly fitted or top-dose-only effect, or another doubt; inactive = no such curve, though single readings can be large; an effect the other way counts as inactive or inconclusive.

Key:
Hek293T = assay: Primary qHTS to identify gynecologic anti-cancer compounds using libraries of approved drugs and bioactive compounds (AID 1345084); conditions: Gynecologic cancer cell panel viability, ATPlite luminescence, 48 h, control line for the selectivity index; series mostly up to 57.5 µM; also: nearly all actives have a fitted effect of over 55% in size
How it was run: (§1)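 Luminescence from the ATPlite ATP-monitoring reagent indicates viable cell number; lower signal means cytotoxicity. Cells received compound 16 h after seeding and were exposed for 48 h across five concentrations.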

JEG-3 = assay: as above; conditions: Gynecologic cancer cell panel viability, ATPlite luminescence, 48 h; series mostly up to 57.5 µM
How it was run: as §1

OV90 = assay: as above; conditions: Gynecologic cancer cell panel viability, ATPlite luminescence, 48 h; series mostly up to 57.5 µM
How it was run: as §1

PA-1 = assay: as above; conditions: Gynecologic cancer cell panel viability, ATPlite luminescence, 48 h; series mostly up to 57.5 µM
How it was run: as §1

SKOV3 = assay: as above; conditions: Gynecologic cancer cell panel viability, ATPlite luminescence, 48 h; series mostly up to 57.5 µM
How it was run: as §1

Tov-21-G = assay: as above; conditions: Gynecologic cancer cell panel viability, ATPlite luminescence, 48 h; series mostly up to 57.5 µM
How it was run: as §1

Tov112D = assay: as above; conditions: Gynecologic cancer cell panel viability, ATPlite luminescence, 48 h; series mostly up to 57.5 µM
How it was run: as §1

[1] = Drug repurposing screens with cells derived from glioblastoma tumor samples (AID 1345199); conditions: GBM patient neurospheres viability, ATP luminescence, 48 h; also: nearly all actives have a fitted effect of over 40% in size; also: potency is read from the fitted curve at half-maximal effect
How it was run: (§2)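 Primary testing used CD133+ neurospheres from four GBM patients, seven concentrations, 48 h exposure and ATP-based viability; confirmation added three slower-growing patient lines.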

astro = assay: as above; conditions: viability, ATP luminescence, 48 h; series mostly up to 45.9 µM
How it was run: as §2

[2] = at 20 µM (top of the series), tumour line C
[3] = at 21.2 µM (top of the series), tumour line B
[4] = at 21.2 µM (top of the series), tumour line D
[5] = at 21.3 µM (top of the series), tumour line A
[6] = at 45.9 µM (top of the series), tumour line B
[7] = at 45.9 µM (top of the series), tumour line D
[8] = at 46 µM (top of the series), tumour line A
[9] = at 46.1 µM (top of the series), tumour line C

Structure (SMILES) | Potency (Hek293T) | Potency (JEG-3) | Potency (OV90) | Potency (PA-1) | Potency (SKOV3) | Potency (Tov-21-G) | Potency (Tov112D) | activity, negative = cell killing [1, 2] | activity, negative = cell killing [1, 3] | activity, negative = cell killing [1, 4] | activity, negative = cell killing [1, 5] | Potency (astro) | activity, negative = cell killing [1, 6] | activity, negative = cell killing [1, 7] | activity, negative = cell killing [1, 8] | activity, negative = cell killing [1, 9] | Potency ([1]; tumour line A) | Potency ([1]; tumour line D)
CCC1NC(=O)c2cc(S(N)(=O)=O)c(Cl)cc2N1 (configuration not stated) | inactive | inactive | inactive | inactive | inactive | inactive | inactive | -6.38% | -2.62% | -14.7% | -12.3% | inactive |  |  |  |  |  | 
CCC(Cc1c(I)cc(I)c(N)c1I)C(=O)O (configuration not stated) | inactive | inactive | inactive | inactive | inactive | inactive | inactive | 4.71% | 4.87% | 3.32% | -20% | inactive |  |  |  |  |  | 
FC(F)(F)C(F)(F)C(F)(F)C(F)(F)C(F)(F)C(F)(F)C(F)(F)C(F)(F)Br | inactive | inactive | inactive | inactive | inactive | inactive | inactive |  |  |  |  | inactive | -8.68% | -7.68% | -17.2% | 5.77% |  | 
CC1CCc2c(N3CCC(O)CC3)c(F)cc3c(=O)c(C(=O)O)cn1c23 (configuration not stated) | inactive | inactive | inactive | inactive | inactive | inactive | inactive |  |  |  |  | inactive | 9.87% | -25.4% | -14.1% | -16% |  | 
CCCCCCCCCCCCCC(=O)OC(C)C | inactive | inactive | inactive | inactive | inactive | inactive | inactive |  |  |  |  | inactive | 8.22% | -15.3% | -17.4% | 3.73% |  | 
CC(C)(C)NCC(O)COc1cccc2c1C[C@H](O)[C@H](O)C2 (some centres not stated) | inactive | inactive | inactive | inactive | inactive | inactive | inactive | -4.25% | -2.25% | -3.22% | -16.2% | inactive |  |  |  |  |  | 
Cc1cccc(C)c1NC(=O)CN1CCCC1 | inactive | inactive | inactive | inactive | inactive | inactive | inactive |  |  |  |  | inactive | -9.15% | 5.92% |  | -8.15% |  | 
CCCCOC(=O)CC(CC(=O)OCCCC)(OC(C)=O)C(=O)OCCCC | inactive | inactive | inactive | inactive | inactive | inactive | inactive |  |  |  |  | inactive | -5.84% | -7.23% |  | -12.4% |  | 
Cc1c[nH]c2ccccc12 | inactive | inactive | inactive | inactive | inactive | inactive | inactive |  |  |  |  | inactive | -3.32% | -13.8% |  | -16.3% |  | 
C[N+]12CCC(CC1)C(OC(=O)C(O)(c1ccccc1)c1ccccc1)C2 (configuration not stated) | inactive | inactive | inactive | inactive | inactive | inactive | inactive | -3.46% | -10.6% | -5.49% |  | inactive |  |  |  |  |  | 
CCCCCCCC/C=C\CCCCCCCCN | inactive | inactive | inactive | inactive | inactive | inactive | inactive |  |  |  |  | inactive | -5.85% | -1.47% |  | -19.7% |  | 
CC(=O)O[C@H]1C[C@@H]2CC[C@@H]3[C@H](CC[C@@]4(C)[C@H]3C[C@H]([N+]3(C)CCCCC3)[C@@H]4OC(C)=O)[C@@]2(C)C[C@@H]1N1CCCCC1 | inactive | inactive | inactive | inactive | inactive | inactive | inactive |  |  |  |  | inactive | -12.1% | -1.11% |  | -3.89% |  | 
c1ccc(CC2=NCCN2)cc1 | inactive | inactive | inactive | inactive | inactive | inactive | inactive | -9.44% | -1.18% | -24.9% |  | inactive |  |  |  |  |  | 
FC1(F)C(F)(F)C(F)(F)C2(F)C(F)(F)C(F)(F)C(F)(F)C(F)(F)C2(F)C1(F)F (configuration not stated) | inactive | inactive | inactive | inactive | inactive | inactive | inactive |  |  |  |  | inactive | -14.2% | -0.34% |  | -17% |  | 
Cc1ccccc1OCC(O)CO (configuration not stated) | inactive | inactive | inactive | inactive | inactive | inactive | inactive |  |  |  |  | inactive | -8.02% | -9.22% |  | -19.6% |  | 
O=C(O)C1(C(=O)O)CCC1.[NH2-].[NH2-].[Pt+2] | inactive | inactive | inactive | inactive | inactive | inactive | inactive |  |  |  |  | inactive | -20.6% | -8.04% |  | -13.1% |  | 
CC1(C)OC[C@@H]2O[C@@]3(C(=O)O)OC(C)(C)O[C@H]3[C@@H]2O1 | inactive | inactive | inactive | inactive | inactive | inactive | inactive |  |  |  |  | inactive | 2.23% | 2.89% |  | -11.9% |  | 
N[C@H](C(=O)O)[C@@H](O)c1ccc(O)c(O)c1 | inactive | inactive | inactive | inactive | inactive | inactive | inactive |  |  |  |  | inactive | -8.13% | -33.1% |  | -8.89% |  | 
CCOC(=O)Nc1ccc2c(c1)N(C(=O)CCN1CCOCC1)c1ccccc1S2 | inactive | inactive | inactive | inactive | inactive | inactive | inactive | -16.1% | -11.1% | -19.6% |  | inactive |  |  |  |  |  | 
CN(C)C(=O)Nc1ccc(Cl)c(Cl)c1 | inactive | inactive | inactive | inactive | inactive | inactive | inactive |  |  |  |  | inactive | -10.4% | -7.69% |  | -10.1% |  | 
NC(=O)C1(N2CCCCC2)CCN(CCCC(=O)c2ccc(F)cc2)CC1 | inactive | inactive | inactive | inactive | inactive | inactive | inactive |  |  |  |  | inactive | -7.35% | -28% |  |  | 10 µM (active) | 
Cc1cccc(C)c1NC(=O)c1ccccc1C(=O)O | inactive | inactive | inactive | inactive | inactive | inactive | inactive |  |  |  |  | inactive | -1.45% | -18.5% |  | -17.8% |  | 
CC(C)[N+](C)(C)CC(O)COc1cccc2ccccc12 (configuration not stated) | inactive | inactive | inactive | inactive | inactive | inactive | inactive |  |  |  |  | inactive | -19.8% | -17.5% |  | -27.6% |  | 
O=C1c2cccc3c2[C@H](CCC3)CN1[C@@H]1CN2CCC1CC2 | inactive | inactive | inactive | inactive | inactive | inactive | inactive |  |  |  |  | inactive | -28.4% |  |  |  | 11.2 µM (active) | 11.2 µM (active)
O=C1C(=O)c2ccccc2C(O)=C1C1CCC(c2ccc(Cl)cc2)CC1 (configuration not stated) | inactive | inactive | inactive | inactive | inactive | inactive | inactive | -16.4% |  |  |  | 12.6 µM (active) |  |  |  |  | 14.1 µM (active) | 8.91 µM (active)
OC[C@H]1O[C@@H](Oc2ccc(O)cc2)[C@H](O)[C@@H](O)[C@@H]1O | inactive | inactive | inactive | inactive | inactive | inactive | inactive |  |  |  |  | inactive | 0.949% | 7.3% |  | -9.99% |  | 
